Reference: the supplement of paper PMC11732987, “Enantioselective OTUD7B fragment discovery through chemoproteomics screening and high-throughput optimisation” (Communications Chemistry, 2025)

Columns and labels:
Assay in all cases: log2 ratio of Biotin-Ahx-Ub-VS probe labelling (fragment/DMSO); higher = less target engagement (more negative = stronger competition), active = hit call of the paper (q ≤ 0.05, log2 ratio ≤ -1)
Conditions in all cases: compound concentration: 200 uM; treatment time: 3 h
[1] = molecular target: T1, OTUD6B (UniProt Q8N6M0)
T1 sequence (whole entry): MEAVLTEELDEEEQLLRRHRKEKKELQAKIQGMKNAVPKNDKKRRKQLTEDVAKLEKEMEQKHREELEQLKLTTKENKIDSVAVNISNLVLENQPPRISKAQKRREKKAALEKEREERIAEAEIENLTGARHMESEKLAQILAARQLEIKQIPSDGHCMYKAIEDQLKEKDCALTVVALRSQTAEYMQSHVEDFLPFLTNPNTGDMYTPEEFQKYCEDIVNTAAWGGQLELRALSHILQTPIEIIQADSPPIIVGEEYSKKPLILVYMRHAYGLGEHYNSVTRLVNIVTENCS
Outline: (§1)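 Fragment (200 µM) or vehicle was incubated for 3 h with triplicate HEK293T lysate samples of 495 µg, which were then treated with Biotin-Ahx-Ub-VS at 0.5 µM final for 1 h. Labelled DUBs were enriched on NeutrAvidin, digested with LysC and trypsin, and analysed by diaPASEF LC-MS/MS. Values are average log2 fragment/vehicle ratios from an unpaired t-test on global-median-normalised Spectronaut label-free quantities, using proteins with ≥2 unique peptides.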

[2] = molecular target: T2, OTUD7B (UniProt Q6GQQ9)
T2 sequence (whole entry): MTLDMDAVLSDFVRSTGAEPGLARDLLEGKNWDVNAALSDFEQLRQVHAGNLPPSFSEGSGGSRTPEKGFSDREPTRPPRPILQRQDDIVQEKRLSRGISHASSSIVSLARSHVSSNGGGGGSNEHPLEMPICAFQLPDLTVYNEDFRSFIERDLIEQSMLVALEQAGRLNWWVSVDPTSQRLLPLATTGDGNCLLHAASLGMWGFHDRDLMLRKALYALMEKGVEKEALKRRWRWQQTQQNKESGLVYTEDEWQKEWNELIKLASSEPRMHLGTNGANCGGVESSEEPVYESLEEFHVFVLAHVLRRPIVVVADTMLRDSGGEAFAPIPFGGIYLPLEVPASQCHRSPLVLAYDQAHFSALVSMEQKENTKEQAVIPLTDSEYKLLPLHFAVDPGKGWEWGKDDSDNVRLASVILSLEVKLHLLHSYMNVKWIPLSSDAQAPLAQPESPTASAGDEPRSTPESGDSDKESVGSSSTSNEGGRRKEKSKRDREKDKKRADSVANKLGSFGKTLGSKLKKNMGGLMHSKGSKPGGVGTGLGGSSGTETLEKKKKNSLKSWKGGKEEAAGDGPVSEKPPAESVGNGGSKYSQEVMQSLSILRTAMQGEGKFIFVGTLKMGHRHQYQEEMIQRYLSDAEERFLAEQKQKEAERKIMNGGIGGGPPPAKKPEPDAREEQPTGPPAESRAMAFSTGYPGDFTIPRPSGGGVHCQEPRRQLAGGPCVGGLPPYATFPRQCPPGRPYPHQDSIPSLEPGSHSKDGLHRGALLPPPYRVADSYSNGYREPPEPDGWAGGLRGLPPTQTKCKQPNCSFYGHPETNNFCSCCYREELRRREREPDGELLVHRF
Outline: as §1

[3] = molecular target: PRPF8 (UniProt Q6P2Q9)
Outline: as §1

[4] = molecular target: T3, PSMD7 (UniProt P51665)
T3 sequence (whole entry): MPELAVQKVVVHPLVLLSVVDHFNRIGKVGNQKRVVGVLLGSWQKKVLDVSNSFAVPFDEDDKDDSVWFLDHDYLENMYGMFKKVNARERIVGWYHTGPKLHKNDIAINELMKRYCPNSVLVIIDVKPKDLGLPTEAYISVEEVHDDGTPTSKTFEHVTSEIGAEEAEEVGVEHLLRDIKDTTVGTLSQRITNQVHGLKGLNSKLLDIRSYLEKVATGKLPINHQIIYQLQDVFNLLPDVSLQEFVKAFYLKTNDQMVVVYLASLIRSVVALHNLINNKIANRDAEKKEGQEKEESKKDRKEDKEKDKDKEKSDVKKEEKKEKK
Outline: as §1

[5] = molecular target: UCHL1 (UniProt P09936)
Outline: as §1

[6] = molecular target: T4, UCHL3 (UniProt P15374)
T4 sequence (whole entry): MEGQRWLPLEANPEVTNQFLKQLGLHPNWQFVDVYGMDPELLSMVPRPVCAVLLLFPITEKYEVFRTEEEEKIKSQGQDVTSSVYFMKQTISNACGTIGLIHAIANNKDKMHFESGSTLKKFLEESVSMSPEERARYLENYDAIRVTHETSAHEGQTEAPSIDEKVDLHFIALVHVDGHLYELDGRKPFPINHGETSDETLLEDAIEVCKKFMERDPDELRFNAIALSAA
Outline: as §1

[7] = molecular target: T5, UCHL5 (UniProt Q9Y5K5)
T5 sequence (whole entry): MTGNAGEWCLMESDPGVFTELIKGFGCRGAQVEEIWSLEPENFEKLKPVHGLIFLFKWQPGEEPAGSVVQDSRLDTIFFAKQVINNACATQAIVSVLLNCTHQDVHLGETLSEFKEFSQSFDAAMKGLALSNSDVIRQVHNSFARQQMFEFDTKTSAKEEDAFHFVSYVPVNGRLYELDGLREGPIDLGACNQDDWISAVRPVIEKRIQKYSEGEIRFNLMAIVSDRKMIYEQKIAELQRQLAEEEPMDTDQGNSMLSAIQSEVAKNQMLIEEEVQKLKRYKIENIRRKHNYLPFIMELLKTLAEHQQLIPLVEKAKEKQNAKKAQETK
Outline: as §1

[8] = molecular target: USP10 (UniProt Q14694)
Outline: as §1

[9] = molecular target: T6, USP15 (UniProt Q9Y4E8)
T6 sequence (whole entry): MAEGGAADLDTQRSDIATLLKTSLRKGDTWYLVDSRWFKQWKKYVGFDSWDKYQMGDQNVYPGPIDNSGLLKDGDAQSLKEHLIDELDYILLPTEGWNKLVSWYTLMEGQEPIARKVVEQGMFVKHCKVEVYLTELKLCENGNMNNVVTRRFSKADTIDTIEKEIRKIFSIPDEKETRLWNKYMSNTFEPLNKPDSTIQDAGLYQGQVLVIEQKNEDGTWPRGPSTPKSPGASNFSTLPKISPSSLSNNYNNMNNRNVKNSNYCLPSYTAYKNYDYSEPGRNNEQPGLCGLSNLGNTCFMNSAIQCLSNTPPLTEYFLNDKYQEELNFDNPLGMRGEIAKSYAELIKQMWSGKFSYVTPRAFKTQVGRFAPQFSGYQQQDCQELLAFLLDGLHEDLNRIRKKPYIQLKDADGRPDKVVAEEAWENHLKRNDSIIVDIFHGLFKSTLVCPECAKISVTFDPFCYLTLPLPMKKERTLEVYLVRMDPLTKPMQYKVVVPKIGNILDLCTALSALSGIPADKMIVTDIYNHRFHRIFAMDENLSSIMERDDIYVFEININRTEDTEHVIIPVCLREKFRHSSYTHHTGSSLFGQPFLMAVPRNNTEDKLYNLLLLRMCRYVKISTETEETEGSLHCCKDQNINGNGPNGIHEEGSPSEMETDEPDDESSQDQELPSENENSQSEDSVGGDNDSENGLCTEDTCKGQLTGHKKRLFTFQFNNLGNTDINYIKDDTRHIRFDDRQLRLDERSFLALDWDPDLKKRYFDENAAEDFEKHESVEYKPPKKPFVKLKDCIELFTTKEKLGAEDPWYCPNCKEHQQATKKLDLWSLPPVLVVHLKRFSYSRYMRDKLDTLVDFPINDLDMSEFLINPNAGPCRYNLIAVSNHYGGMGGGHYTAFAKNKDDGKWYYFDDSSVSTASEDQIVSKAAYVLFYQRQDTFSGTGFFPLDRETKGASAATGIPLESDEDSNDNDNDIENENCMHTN
Outline: as §1

[10] = molecular target: USP16 (UniProt Q9Y5T5)
Outline: as §1

Measured: log2 ratio of Biotin-Ahx-Ub-VS probe labelling

USP10, sequence (Q14694 whole entry): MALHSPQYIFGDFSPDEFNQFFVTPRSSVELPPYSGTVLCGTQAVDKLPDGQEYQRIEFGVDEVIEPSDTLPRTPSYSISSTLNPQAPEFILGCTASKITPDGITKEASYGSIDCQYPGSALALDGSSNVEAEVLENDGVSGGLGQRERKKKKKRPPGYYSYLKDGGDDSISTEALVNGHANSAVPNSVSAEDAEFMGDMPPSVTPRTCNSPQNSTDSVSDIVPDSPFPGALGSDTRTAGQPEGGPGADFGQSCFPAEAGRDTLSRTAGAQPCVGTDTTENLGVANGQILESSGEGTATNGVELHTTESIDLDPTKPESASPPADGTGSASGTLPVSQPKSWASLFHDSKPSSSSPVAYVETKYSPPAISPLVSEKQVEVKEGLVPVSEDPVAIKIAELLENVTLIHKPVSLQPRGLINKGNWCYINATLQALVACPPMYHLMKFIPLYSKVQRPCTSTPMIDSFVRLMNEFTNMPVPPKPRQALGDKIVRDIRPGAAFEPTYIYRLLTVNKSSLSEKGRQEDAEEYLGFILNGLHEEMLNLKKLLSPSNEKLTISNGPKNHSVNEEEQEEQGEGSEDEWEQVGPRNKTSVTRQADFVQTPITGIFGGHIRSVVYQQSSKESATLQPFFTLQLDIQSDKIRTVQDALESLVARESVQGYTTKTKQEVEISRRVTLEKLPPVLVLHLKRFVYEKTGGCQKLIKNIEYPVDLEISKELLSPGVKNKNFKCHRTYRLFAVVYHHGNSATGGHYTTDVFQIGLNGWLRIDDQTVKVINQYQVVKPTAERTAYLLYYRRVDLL
UCHL1, sequence (P09936 whole entry, looked up): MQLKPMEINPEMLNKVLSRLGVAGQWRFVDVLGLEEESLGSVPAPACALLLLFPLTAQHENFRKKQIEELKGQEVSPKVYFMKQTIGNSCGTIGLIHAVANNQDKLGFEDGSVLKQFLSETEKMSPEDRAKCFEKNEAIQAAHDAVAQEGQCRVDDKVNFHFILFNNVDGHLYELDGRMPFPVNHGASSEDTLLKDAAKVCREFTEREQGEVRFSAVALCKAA
USP16, sequence (Q9Y5T5 whole entry, looked up): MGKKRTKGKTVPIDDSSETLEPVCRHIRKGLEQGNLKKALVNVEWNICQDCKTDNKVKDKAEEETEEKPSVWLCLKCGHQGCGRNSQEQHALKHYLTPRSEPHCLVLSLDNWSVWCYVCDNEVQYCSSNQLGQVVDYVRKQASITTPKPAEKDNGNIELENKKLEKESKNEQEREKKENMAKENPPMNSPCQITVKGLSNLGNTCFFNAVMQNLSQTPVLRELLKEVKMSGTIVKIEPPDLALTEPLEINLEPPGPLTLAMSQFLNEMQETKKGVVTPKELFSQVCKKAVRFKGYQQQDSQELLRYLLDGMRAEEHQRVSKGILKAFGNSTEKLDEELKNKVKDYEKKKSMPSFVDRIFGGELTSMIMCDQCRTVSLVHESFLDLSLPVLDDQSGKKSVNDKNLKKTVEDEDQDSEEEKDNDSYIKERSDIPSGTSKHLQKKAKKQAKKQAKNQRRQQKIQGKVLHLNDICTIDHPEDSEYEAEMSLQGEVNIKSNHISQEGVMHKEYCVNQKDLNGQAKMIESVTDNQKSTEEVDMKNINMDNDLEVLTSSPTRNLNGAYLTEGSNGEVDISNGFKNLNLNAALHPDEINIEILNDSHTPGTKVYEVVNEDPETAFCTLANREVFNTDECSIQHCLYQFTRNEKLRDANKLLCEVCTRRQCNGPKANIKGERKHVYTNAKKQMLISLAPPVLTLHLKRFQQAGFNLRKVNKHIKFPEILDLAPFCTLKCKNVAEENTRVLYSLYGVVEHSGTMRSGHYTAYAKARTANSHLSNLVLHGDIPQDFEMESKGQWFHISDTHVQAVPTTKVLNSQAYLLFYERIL

Cc1nc(CC2CCN(C(=O)CCl)CC2)no1
inactive: [1] -0.781 | [2] -0.652 | [3] -0.314 | [4] 0.0562 | [6] -0.269 | [7] -0.792 | [8] -0.321 | [9] -0.77 | [10] 0.0849
active: [5] -1.96
